Data on 24 compounds can be found in PubChem BioAssay (NCATS).

Results filed as inconclusive are left out. Calls of active or inactive are those of the source. The call rests on the fitted dose curve; in most records, active means well fitted cell-killing curve with a large enough effect; inconclusive means small, poorly fitted or top-dose-only effect, or effect the other way; inactive means no such curve, though single readings can be large or run the other way.
Potency means the concentration at half of the fitted maximal effect.

This test is described as follows: Quantitative High-Throughput drug screen in 47 multiple myeloma cell lines against the NCATS MIPE library collection: AMO1_DSMZ cell viability assay (AID 1918927; further: nearly all actives have a fitted effect of over 30% in size). Particulars: AMO1 myeloma cells viability, CellTiter-Glo ATP luminescence, 48 h; series mostly up to 45.8 µM; viability, % of DMSO: at the top concentration. The method, boiled down: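 Relative luminescence from CellTiter-Glo served as the viability signal, referenced to DMSO-treated (100%) and cell-free medium (0%) controls. Treatment lasted 48 hours at 37C with 500 cells per well.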
For orientation: ATP-based viability assays read luminescence as a measure of living cells.
As for `CC(C)OC(=O)CCCC=CC[C@@H]1[C@H](C=C[C@@H](O)COc2cccc(C(F)(F)F)c2)[C@H](O)C[C@@H]1O`, the “viability, % of DMSO” value was 124% (inactive).
On the same count and under the same terms, the figure for `CN(C)CCC=C1c2ccccc2COc2ccc(CC(=O)O)cc21` is 103% (inactive).
As for `N[C@H](CSC(c1ccccc1)(c1ccccc1)c1ccccc1)C(=O)O`, the Potency is 23.5 µM (active).
`CC=CC(=O)N(CC)c1ccccc1C`: the “viability, % of DMSO” value is 97.2% (inactive).
Turning to `N#CC(=C(N)Sc1ccccc1N)C(C#N)=C(N)Sc1ccccc1N`, the Potency is 18.7 µM (active).
Take `C[C@]12CC[C@@H]3c4ccc(O)cc4CC[C@H]3[C@H]1C[C@@H](O)[C@H]2O`: the Potency was 18.7 µM (active).
Still for that read-out and setting: the value for `Cc1ccc(F)c(NC(=O)Nc2ccc(-c3cccc4[nH]nc(N)c34)cc2)c1` was 10.5 µM (active).
With `NC[C@@H]1O[C@@H](O[C@H]2[C@@H](O)[C@H](O[C@@H]3[C@@H](O)[C@@H](N)C[C@H](N)[C@H]3O[C@H]3O[C@H](CN)[C@@H](O)[C@@H](O)[C@H]3N)O[C@H]2CO)[C@H](N)[C@@H](O)[C@@H]1O`, the “viability, % of DMSO” value is 123% (inactive).
The same measure, in the same setting: the figure for `CCOC(=O)O[C@]1(C(=O)OCCl)CC[C@@H]2[C@H]3CCC4=CC(=O)C=C[C@]4(C)[C@@H]3[C@@H](O)C[C@@]21C` is 105% (inactive).
`CCc1ccc(OCc2ccccc2C(=O)Nc2ccc3nc(C)cc(N)c3c2)cc1`: the Potency was 3.32 µM (active).
`OC[C@H]1O[C@@H](Oc2cc(O)cc(C=Cc3ccc(O)cc3)c2)[C@H](O)[C@@H](O)[C@H]1O`: the “viability, % of DMSO” value is 121% (inactive).
On to `CCCCCCCCCCCC1=C(O)C(=O)C=C(O)C1=O`, for which the Potency is 3.32 µM (active).
As for `NC1CCC(Nc2nc(Nc3ccc(C(=O)N4CCCCC4)cc3)c3ncn(-c4cccc(F)c4)c3n2)CC1` (centres undefined), the “viability, % of DMSO” value was 97.3% (inactive).
On the same count and under the same terms, the figure for `CC[C@H]1OC(=O)[C@H](C)[C@@H](O[C@H]2C[C@@](C)(OC)[C@@H](O)[C@H](C)O2)[C@H](C)[C@@H](O[C@@H]2O[C@H](C)C[C@H](N(C)C)[C@@H]2O)[C@](C)(O)C[C@@H](C)CN(C)[C@H](C)[C@@H](O)[C@]1(C)O` is 144% (inactive).
In the case of `CC[C@@]1(O)C[C@H](O[C@H]2C[C@H](N(C)C)[C@H](O[C@H]3C[C@H](O)[C@H](O[C@H]4CCC(=O)[C@H](C)O4)[C@H](C)O3)[C@H](C)O2)c2c(cc3c(c2O)C(=O)c2c(O)cccc2C3=O)[C@@H]1C(=O)OC`, the Potency is 0.833 µM (active).
The same measure, in the same setting: the figure for `Cc1c(O)cccc1C(=O)N[C@@H](CSc1ccccc1)[C@H](O)CN1C[C@H]2CCCC[C@@H]2C[C@@H]1C(=O)NC(C)(C)C` is 16.6 µM (active).
On to `O=c1c(-c2ccc(O)cc2)coc2cc(O[C@@H]3O[C@H](CO)[C@H](O)[C@H](O)[C@H]3O)ccc12`, for which the “viability, % of DMSO” value was 134% (inactive).
On to `CN(C)c1cc(NC(=O)CNC(C)(C)C)c(O)c2c1C[C@@H]1C[C@H]3[C@H](N(C)C)C(=O)C(C(N)=O)=C(O)[C@@]3(O)C(=O)C1=C2O`, for which the “viability, % of DMSO” value is 89.4% (inactive).
Turning to `Cc1[nH]c(C=C2C(=O)Nc3ccc(S(=O)(=O)Cc4c(Cl)cccc4Cl)cc32)c(C)c1C(=O)N1CCC[C@H]1CN1CCCC1`, the Potency is 26.4 µM (active).
Regarding `OC[C@H]1O[C@@H](n2cnc3c2NC=NC[C@@H]3O)C[C@H]1O`, the “viability, % of DMSO” value is 110% (inactive).
For `Cc1nnc(C(C)C)n1C1C[C@H]2CC[C@@H](C1)N2CC[C@H](NC(=O)C1CCC(F)(F)CC1)c1ccccc1` (some centres undefined), the “viability, % of DMSO” value is 100% (inactive).
As for `CC1(C)S[C@H]2[C@H](NC(=O)[C@@H](N)c3ccc(O)cc3)C(=O)N2[C@@H]1C(=O)O`, the Potency is 2.35 µM (active).
Still for that read-out and setting: the value for `CO[C@H]1C=CC=C(C)C(=O)NC2=CC(=O)C(NCCN(C)C)=C(C[C@@H](C)C[C@H](OC)[C@@H](O)[C@@H](C)C=C(C)[C@@H]1OC(N)=O)C2=O` was 0.0469 µM (active); that for `CCN(CC)CCOc1ccc(C(=C(Cl)c2ccccc2)c2ccccc2)cc1` was 18.7 µM (active).
